The values below come from PubChem BioAssay (NCI).

Each structure is given as a SMILES string. Compounds without any hit were thinned out: in the full panel of roughly 79,000, 15% have a hit. A number with no mark means an inactive call. Active and inactive are the calls of the source. Cut-off read from the data, not from the text of the source: active = growth inhibition above about 70%; inactive = the rest.

Assay [1] can be described thus: NCI Yeast Anticancer Drug Screen. Data for the rad50 strain (AID 155).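 Note: 0% = growth of vehicle-only cultures of the same strain.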 Conditions: S. cerevisiae rad50 strain growth inhibition; at 50.0 µM; stronger effect = higher value. In short, it runs like this:
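Vehicle-treated cultures provide the reference for the growth inhibition reported for compound-exposed, repair-deficient yeast.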

Assay [2] is described as follows: NCI Yeast Anticancer Drug Screen. Data for the mec2-1 strain (AID 157). Conditions: S. cerevisiae mec2-1 strain, at 50.0 µM, stronger effect = higher value. In short, it runs like this:
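Strain: mec2-1 (DNA repair/cell cycle alteration). Compound exposure, then growth measured; inhibition expressed relative to vehicle.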

Assay [3] in a line: NCI Yeast Anticancer Drug Screen. Data for the sgs1 mgt1 strain (AID 161).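 Note: 0% = growth of cultures given vehicle only.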 Conditions: S. cerevisiae sgs1 mgt1 strain, at 50.0 µM, stronger effect = higher value. In short, it runs like this:
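Inhibition of yeast growth, normalised to vehicle-treated controls, is reported for a strain bearing genetic alterations in DNA damage repair.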

Assay [4] in a line: NCI Yeast Anticancer Drug Screen. Data for the cln2 rad14 strain (AID 165).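 Note: 0% = growth equal to vehicle treated cultures.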 Conditions: S. cerevisiae cln2 rad14 strain, at 50.0 µM, stronger effect = higher value. In short, it runs like this: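 Compounds are applied to the cln2 rad14 yeast strain, and growth is then compared with that of vehicle-treated cultures to give inhibition.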
Assay [5] can be described thus: NCI Yeast Anticancer Drug Screen. Data for the bub3 strain (AID 167). Conditions: S. cerevisiae bub3 mutant strain, at 50.0 µM, stronger effect = higher value. In short, it runs like this: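 Mutant yeast screening strain plus compound; vehicle-treated cultures serve as the 0% inhibition reference.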
Assay [6] can be described thus: NCI Yeast Anticancer Drug Screen. Data for the mlh1 rad18 strain (AID 175). Particulars: S. cerevisiae mlh1 rad18 strain growth inhibition; at 50.0 µM; stronger effect = higher value. In short, it runs like this: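 Read-out is yeast growth inhibition, calculated against vehicle-only controls. The compound was applied to a strain engineered with DNA damage repair alterations.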

`O=c1c(-c2ccc3c(c2)OCO3)coc2cc(O)ccc12`: the growth inhibition in assay [1] is -2.9%; in assay [2] it was -0.85%; in assay [3], 18.9%; in assay [4] it was 13.7%; in assay [5], 11.6%; in assay [6], 23.1%.
`O=C(O)Cc1cccc(C(=O)O)c1`: the growth inhibition in assay [1] was -1.55%; in assay [2], -8%; in assay [3], -7.3%; in assay [4] it was 8.4%; in assay [5], -0.45%; in assay [6], -3.35%.
For `O=c1[nH]cnc2c(COCCO)c[nH]c12`, the growth inhibition in assay [1] was -18.6%; in assay [2], 2.8%; in assay [3] it was -19.5%; in assay [4], -3.95%; in assay [5], -34.3%; in assay [6], -20.9%.
For the compound `NC1NC(=O)C(CCCOc2ccc([N+](=O)[O-])cc2)C(c2ccccc2)N1` (stereo not given), the growth inhibition in assay [1] is 3.55%; in assay [2], -11.8%; in assay [3] it was 6.6%; in assay [4] it was 2.35%; in assay [5], 21.8%; in assay [6], 10.4%.
Regarding `CC(Oc1ccc([N+](=O)[O-])cc1)c1ccccc1` (stereo not given), the growth inhibition in assay [1] was -21.6%; in assay [2], -0.55%; in assay [3] it was -3.7%; in assay [4], -37.1%; in assay [5], -23.4%; in assay [6], 1.4%.
`CCOC(=O)c1c(C)[nH]c(-c2csc(N)n2)c1C`: the growth inhibition in assay [1] was -5.3%; in assay [2] it was -1.65%; in assay [3] it was 21.4%; in assay [4], -55.7%; in assay [5] it was -9.35%; in assay [6], -14.8%.
Regarding `C=CCOC(=O)NC(Cc1ccc(O)cc1)C(=O)O` (stereo not given), the growth inhibition in assay [1] was -0.05%; in assay [2], -4.85%; in assay [3] it was 4.5%; in assay [4] it was 3.65%; in assay [5], -10.8%; in assay [6] it was -2.45%.
For the compound `COC(C)(C)C/C=C/C(C)=C/C=C/C(C)=C\C=C\C(C)=C\C=C\C=C(C)\C=C\C=C(C)\C=C\C=C(C)\C=C\CC(C)(C)OC`, the growth inhibition is -10.8% in assay [1]; -1.65% in assay [2]; -26.9% in assay [3]; 2.25% in assay [4]; -12.2% in assay [5]; -12.1% in assay [6].
`CC1(C)CC(Nc2ccc(Nc3ccccc3)cc2)CC(C)(C)N1`: the growth inhibition in assay [1] was -4.35%; in assay [2] it was -6.3%; in assay [3] it was -11.3%; in assay [4], -9.8%; in assay [5], -2.1%; in assay [6], -19.8%.
Turning to `CC(C)OC(=O)C(=O)OC(C)C`, the growth inhibition in assay [1] was 14.3%; in assay [2], 20.1%; in assay [3], -24.3%; in assay [4] it was 0.1%; in assay [5], 0.85%; in assay [6], 1.85%.
Take `NC(=O)COc1ccc(Cl)cc1Cl`: the growth inhibition was 16.6% in assay [1]; -0.5% in assay [2]; 28.4% in assay [3]; -0.4% in assay [4]; 5.7% in assay [5]; 20% in assay [6].
In the case of `CC(=O)Nc1cc(N)cc(C(=O)O)c1`, the growth inhibition is 37% in assay [1]; -0.9% in assay [2]; 9.15% in assay [3]; 9.75% in assay [4]; -33.9% in assay [5]; -7.5% in assay [6].
Consider `NC(N)=NS(=O)(=O)c1ccc(N=Cc2c3ccccc3nc3ccccc23)cc1`, for which the growth inhibition was 98.7% (active) in assay [1]; 99.3% (active) in assay [2]; 99.2% (active) in assay [3]; 98.8% (active) in assay [4]; 96% (active) in assay [5]; 98.8% (active) in assay [6].
Take `CC1=NN(c2ccc([N+](=O)[O-])cc2)C(=O)C1`: the growth inhibition in assay [1] was 25.6%; in assay [2] it was 0.25%; in assay [3], 22.6%; in assay [4], 6.1%; in assay [5], 25.6%; in assay [6], 36.9%.
Regarding `Cc1ccc(NC(=O)N2CC2(C)C)cc1NC(=O)N1CC1(C)C`, the growth inhibition in assay [1] is 0.2%; in assay [2], 0.55%; in assay [3] it was 2.8%; in assay [4] it was -1.6%; in assay [5] it was 1.2%; in assay [6], 4.9%.
For `CCOC(=O)C1C(=O)C(=O)N(C)C1c1ccccc1` (stereo not given), the growth inhibition was -2.6% in assay [1]; 16.3% in assay [2]; 8.1% in assay [3]; -49.9% in assay [4]; 2.7% in assay [5]; 8.55% in assay [6].
In the case of `CCCCN(CCCC)CCNC(c1ccc(Cl)cc1)c1ccc(OC)cc1` (stereo not given), the growth inhibition in assay [1] is 14.5%; in assay [2], 4.3%; in assay [3], 4.45%; in assay [4] it was -7.85%; in assay [5], 8.35%; in assay [6], 33.4%.
`Cc1nc2ccccc2c(=O)n1C`: the growth inhibition in assay [1] was -7.5%; in assay [2], -17.9%; in assay [3], 10.7%; in assay [4], 2.35%; in assay [5], -5.4%; in assay [6] it was 3.95%.
Turning to `COc1cc2c(cc1OC)C(=O)/C(=C/c1ccc(O)cc1)CC2`, the growth inhibition is 36.5% in assay [1]; -8.9% in assay [2]; 43.5% in assay [3]; 24.9% in assay [4]; 23.2% in assay [5]; 22.4% in assay [6].
Consider `CCOCC(Cl)C(OCC)OCC` (stereo not given), for which the growth inhibition is 0.45% in assay [1]; 6.5% in assay [2]; -5.4% in assay [3]; -20.1% in assay [4]; 2.85% in assay [5]; -1.1% in assay [6].
